Assay outcomes from PubChem BioAssay.
Hits are enriched below; roughly 1.4% of the tested compounds scored in any of these assays.
GLD-1 TGE inh = GLD-1-TGE RNA interaction inhibition (C. elegans); actives 0.44% (n = 320,000); purified GLD-1 + fluorescein TGE RNA, fluorescence polarization; Q17339; inhibition, % at 5.96 µM;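 active means percent inhibition above a per-plate cutoff, the plate mean of test compounds plus 3 SD, cut at about 30% in these data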
MEX-5 binding = C. elegans MEX-5 TCR-2 RNA binding activity; Q9XUB2; MEX-5/FITC-TCR2 RNA binding, fluorescence polarization; active compounds read low; activity score (negative = inhibition of binding), % at 10 µM; actives 0.38% (n = 300,000); AID 1832;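 active means inhibition past about -25% in most replicates, and total fluorescence under double the plate's negative control median, limit read from the data; inconclusive means replicates evenly split on the limit, or fluorescence at least double controls; inactive means too little inhibition in most replicates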
EBV gp42 inh = blocks Epstein-Barr virus glycoprotein 42 binding; Q1HVG2; Fluorescence polarization binding assay, mP read-out; inhibition, % (tested at 21.74 µM); actives 0.42% (n = 220,000); in the data active means inhibition above about 50%
Target sequence (Q1HVG2 whole entry, looked up): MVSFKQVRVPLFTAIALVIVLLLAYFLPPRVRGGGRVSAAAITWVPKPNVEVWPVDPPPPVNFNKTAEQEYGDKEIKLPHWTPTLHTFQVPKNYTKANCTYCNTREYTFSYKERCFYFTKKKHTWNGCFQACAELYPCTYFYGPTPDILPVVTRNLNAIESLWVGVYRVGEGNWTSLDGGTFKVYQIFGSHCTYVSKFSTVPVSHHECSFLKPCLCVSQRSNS
Bcl-xL primary = blocks human Bcl-xL binding to Bim BH3 peptide | GST-Bcl-xL / FITC-Bim BH3 peptide fluorescence polarization | inhibition, % at 10.9 µM | actives 0.7% (n = 320,000) | AID 2129;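 active means inhibition above the mean of all tested compounds plus 3 SD, cutoff set per campaign, cut at about 30% in these data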;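 further: inhibitors lower millipolarization by displacing the labeled peptide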
E coli Lon inh = inhibitors of E. coli Lon protease; actives 0.42% (n = 360,000); purified E. coli Lon protease, fluorescence polarization; inhibition, % at 7.94 µM; in the data active means inhibition above about 13%, passing the limit was not always enough
MCL1 BIM primary = inhibitors of human MCL1 binding to BIM-BH3 peptide | AID 2057 | Q07820 | GST-MCL1 / FITC-Bim-BH3 fluorescence polarization | actives 0.68% (n = 320,000) | inhibition, % at 10.9 µM;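 active means inhibition above the mean inhibition of all tested compounds plus 3 SD, set per campaign, cut at about 40% in these data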;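 further: higher means more loss of mP so more displacement of Bim peptide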
Target sequence (Q07820 whole entry, looked up): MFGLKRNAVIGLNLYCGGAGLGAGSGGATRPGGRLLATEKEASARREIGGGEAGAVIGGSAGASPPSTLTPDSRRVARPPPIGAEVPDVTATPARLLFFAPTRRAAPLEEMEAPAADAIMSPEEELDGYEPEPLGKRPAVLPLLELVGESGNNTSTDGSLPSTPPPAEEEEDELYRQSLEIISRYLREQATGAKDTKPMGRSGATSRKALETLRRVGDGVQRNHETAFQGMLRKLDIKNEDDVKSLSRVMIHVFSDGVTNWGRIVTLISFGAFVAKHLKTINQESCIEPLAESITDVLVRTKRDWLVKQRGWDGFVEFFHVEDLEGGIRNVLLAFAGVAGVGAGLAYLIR
Numbers stand for hits; n = inactive; u = inconclusive; x = no result shown; + = active, no number.

SMILES	GLD-1 TGE inh	MEX-5 binding	EBV gp42 inh	Bcl-xL primary	E coli Lon inh	MCL1 BIM primary
COc1ccc(-c2cn[nH]c2-c2ccc(OCC(=O)NN)cc2O)cc1	x	n	x	x	n	x
Nc1c(C(=O)O)ccc2c1C(=O)c1ccccc1C2=O	n	n	n	n	n	n
O=C(Nc1ccc(N2CCOCC2)cc1)c1ccc2nc(-c3ccco3)c(-c3ccco3)nc2c1	n	n	n	n	n	n
O=[N+]([O-])c1ccc(-c2cn3nc(-c4ccccc4)c(-c4ccccc4)nc3n2)cc1	n	n	111	n	n	n
O=c1oc2cc(O)ccc2cc1-c1nc2c(s1)CCc1ccccc1-2	99.5	x	126.6	36.6	x	n
Cc1cccc(N=C2NC(=O)/C(=C/C=C/c3ccco3)S2)c1	n	n	n	n	n	n
O=C(CCN1C(=O)/C(=C\C=C\c2ccccc2)SC1=S)Nc1cccc(C(=O)O)c1	n	n	x	n	n	n
O=C(O)c1ccc2c(c1)C1C=CCC1C(c1cc3c(cc1Br)OCO3)N2 (centres undefined)	n	n	n	n	n	n
COc1ccccc1N1C(=O)S/C(=C\c2ccc(C)s2)C1=O	n	-32	x	n	n	n
Cc1ccc(S(=O)(=O)N2CCCC2CNC(=O)c2ccc3c(c2)OCO3)cc1 (centres undefined)	n	n	x	n	n	n
CNC(=O)/C(C#N)=C/c1ccc(-c2nc3ccccc3s2)o1	n	-67	n	n	n	n
CCCCCCc1cc2cc(C(N)=O)c(=N)oc2cc1O	n	n	103.3	n	x	n
Nc1ncnc(NNC(=O)CNC(=O)c2c(F)cccc2Cl)c1[N+](=O)[O-]	n	-66	n	n	n	n
CN(C)c1ccc(C=C2SC(=S)NC2=O)cc1	x	x	x	x	n	x
CCCCC1=CC2=CC(=O)C(C)(OC(=O)C3CCCC3)C(=O)C2=CO1 (centres undefined)	36	n	n	n	n	n
CCCCN1C(=O)/C(=C/C=C2\N(C)c3ccccc3C2(C)C)SC1=S	n	x	+	n	x	n
CCOP(=O)(OCC)C(C)(C)NC(=O)c1cc([N+](=O)[O-])cc([N+](=O)[O-])c1	n	n	n	n	n	n
Cc1ccc2c(CC(=O)Nc3cccc(S(=O)(=O)N4CCOCC4)c3)coc2c1	n	n	n	n	n	n
O=C1N=c2ccc([N+](=O)[O-])cc2=C1c1sc(=O)[nH]c1O	n	-59	x	n	n	n
Cc1[nH]nc(NNC(=O)c2ccccc2)c1[N+](=O)[O-]	n	-83.3	n	n	n	n
CCOc1ccc2nc(N3C(=O)CNC3=S)sc2c1	n	n	n	n	n	n
CCN1C(=O)/C(=C/c2c(C)nn(C)c2C)SC1=S	n	-30.2	n	n	n	n
Cn1c(=O)c2c(C(=O)O)cc(-c3ccccc3)nc2n(Cc2ccccc2)c1=O	n	n	x	38	n	n
COc1cccc(N=Cc2ccc(O)cc2O)c1	n	n	n	43	n	43
CC(=O)NNC(=O)c1sc(=S)n2c1[nH]c(=O)c1sccc12	n	-49	n	n	n	n
SMILES	GLD-1 TGE inh	MEX-5 binding	EBV gp42 inh	Bcl-xL primary	E coli Lon inh	MCL1 BIM primary
COc1ccc(N=C2NC(=O)S/C2=C\c2ccc(N(C)C)cc2)cc1	n	n	95	n	n	n
Cc1ccc2[nH]c(=O)c(CN(CCO)Cc3nnnn3CCc3ccccc3)cc2c1	n	-32	n	n	n	n
C[C@@H]1CN([C@H](C)CO)C(=O)Cc2cc(NS(=O)(=O)c3cn(C)cn3)ccc2O[C@H]1CN(C)S(=O)(=O)c1ccc(Cl)cc1	n	x	x	x	n	x
Cc1c(C(=O)Nc2ccccc2)cn2c(nc3ccccc32)c1C#N	n	n	n	n	n	n
Cc1[nH]nc(Nc2ccccc2)c1[N+](=O)[O-]	n	n	n	n	n	n
Nc1cc(N)c(OCC(F)(F)F)cc1OCC(F)(F)F	n	n	n	39	n	n
CCOc1cc(/C=N/NC(=O)c2ccc(-c3csc(Nc4ccc(C)cc4)n3)cc2)ccc1OCC(=O)O	x	x	89	x	n	x
c1ccc(C2=NNC(c3ccccn3)=NN2)nc1	n	-36	x	n	n	n
O=C(CCc1ccc(S(=O)(=O)N2CCOCC2)cc1)N/N=C/c1ccc(F)cc1F	n	n	n	n	n	n
Cc1ccc(NC(=S)c2ccc3ccccc3n2)c(C)c1	n	-38	x	n	n	n
CCCn1c(SCCc2ccccc2)nc2c1c(=O)[nH]c(=O)n2C	n	n	115	n	n	n
O=C(CC1CCCCC1)NC1CCCC1	n	n	n	n	n	n
C=CCN1C=C2C(=O)C(C)(OC(=O)CC)C(=O)C=C2C=C1CCCC (centres undefined)	42	n	n	n	n	n
N#Cc1c(SCC(N)=O)nc2c(c1-c1ccc(O)cc1)CCCC2	n	n	111	n	n	n
COc1cccc2cc(-c3nc(-c4cccs4)cs3)c(=O)oc12	n	n	n	n	n	n
Nc1ccc(C(=O)OCCc2ccccc2)cc1	n	n	x	n	n	n
CC(=O)Nc1ccc(/C=C/C(=O)c2ccc3c(c2)OCCO3)cc1	n	-53	x	n	n	n
COC(=O)CCC(=O)OC1(C)C(=O)C2=CN(CCCCO)C(c3ccc(OC)cc3)=CC2=C(Br)C1=O (centres undefined)	n	n	x	31.7	x	40.2
COC(=O)[C@]1(Cc2ccccc2)N[C@H](CN(C)C(=O)c2ccc(F)cc2)[C@@H]2C(=O)N(C)C(=O)[C@@H]21	n	x	x	x	n	x
CC1CCc2sc(C(=O)Nc3ccc(C(N)=O)cc3)cc2C1 (centres undefined)	n	n	n	n	n	n
CC(NC(=O)CCn1ccc2cc(S(=O)(=O)N3CCCC3)ccc21)c1ccccc1 (centres undefined)	n	n	x	n	n	n
Oc1ccc(N2CCN(c3nc(-c4cccs4)nc4ccccc34)CC2)cc1	n	n	n	32	n	44
Cc1ccc(NC(=O)COc2ccc(/C=C3/SC(=Nc4ccccc4)N(Cc4cccnc4)C3=O)cc2)cc1	n	-59.8	n	n	n	n
CCN(CC)S(=O)(=O)c1ccc(C(=O)NCC(c2ccc(OC)cc2)N2CCOCC2)cc1 (centres undefined)	n	n	n	n	n	n
CCOC(=O)C1=C(CSc2nc3c(cc2C#N)CCC3)OC(N)=C(C#N)C1c1ccccc1 (centres undefined)	n	n	n	n	n	n
SMILES	GLD-1 TGE inh	MEX-5 binding	EBV gp42 inh	Bcl-xL primary	E coli Lon inh	MCL1 BIM primary
OCCCc1nc2n(n1)C(c1cccs1)C=C(c1ccc(Br)cc1)N2 (centres undefined)	163	-68	141	189	x	+
CCCCC1=CC2=CC(=O)C(C)(OC(=O)CC)C(=O)C2=CO1 (centres undefined)	37	n	x	n	n	n
COc1ccc(CCN(C)C2CCCN(S(=O)(=O)c3ccccc3)C2)cc1OC (centres undefined)	x	n	x	x	n	x
CCOc1ccc(C(=O)C[n+]2cccc3cc(C)ccc32)cc1	n	n	x	35	n	45
CC(=O)N1CCc2c(sc(NC(=O)C3CCCCC3)c2C(N)=O)C1	57	-27	x	n	n	n
O=C(Cn1cc([N+](=O)[O-])cn1)NCc1cc2ccccc2[nH]1	n	n	n	n	n	n
